PubChem BioAssay
The source made the active and inactive calls.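 How the source made its calls, unless noted: active means inhibition of the reporter signal at or above 50%; inactive means inhibition below 50%.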

Columns and labels:
[1] = inhibitors of TNFa-induced NFkB p65 translocation, primary screen, imaging, HUVEC, MLSMR starter and 10KST1 sets (AID 438;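 active means inhibition above 20% together with a positive visual image hit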;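 further: compound added about 3h40 before a 20 min TNFalpha stimulation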;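 on inhibition: signal is the nuclear over cytoplasmic p65 intensity ratio per well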); settings: HUVEC TNFa-induced p65 nuclear translocation; cell count: measured here: nuclei count (cytotoxicity indicator), at 2.08 µM; inhibition: at 2 µM, stronger effect = higher value, 0% TNFa-plus-vehicle, 100% no-TNFa wells
[2] = inhibitors of mutant huntingtin aggregation, primary screen, imaging, exon1htt(103Q)mCFP cells, high-content imaging (AID 483;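 active means visual image review flags a hit and inhibition of aggregation exceeds 20%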;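 further: compound exposure lasted 3 days before fixation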;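 on nuclei count: percent of the per-plate median nuclei count of sample wells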); settings: exon1htt(103Q)mCFP cell line, aggregate imaging, at 2 µM; inhibition of aggregation: stronger effect = higher value; nuclei count: measured here: cell count, toxicity
[3] = inhibitors of E-selectin induction by TNFa, primary screen, imaging, HUVEC, immunofluorescence, MLSMR starter and 10KST1 sets (AID 487;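 active means visually confirmed hit in the image check and inhibition above 20%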;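 on inhibition: signal is fraction of cell area covered by stained E-selectin grains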;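 on nuclei count: 100% = median nuclei count of all wells on the same plate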); settings: HUVEC TNFalpha-induced E-selectin immunofluorescence imaging, at 2 µM; inhibition: stronger effect = higher value; nuclei count: measured here: cell number, toxicity
[4] = molecular target: Voltage-gated potassium channel subunit beta-2 (Rattus norvegicus) (UniProt P62483); assay: KvBeta enzyme negative modulators, primary screen, biochemical, NADPH fluorescence (AID 622;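 active means fluorescence slope higher than the sample average by over 3 SD, cut at about -0.22 in these data, passing the limit was not always enough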;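 further: slope of raw intensity against log time taken from 70 to 1610 s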); settings: recombinant KvBeta, 4-cyanobenzaldehyde reduction, at 10 µM, stronger effect = higher value
Sequence of Voltage-gated potassium channel subunit beta-2 (Rattus norvegicus) (P62483 whole entry, looked up): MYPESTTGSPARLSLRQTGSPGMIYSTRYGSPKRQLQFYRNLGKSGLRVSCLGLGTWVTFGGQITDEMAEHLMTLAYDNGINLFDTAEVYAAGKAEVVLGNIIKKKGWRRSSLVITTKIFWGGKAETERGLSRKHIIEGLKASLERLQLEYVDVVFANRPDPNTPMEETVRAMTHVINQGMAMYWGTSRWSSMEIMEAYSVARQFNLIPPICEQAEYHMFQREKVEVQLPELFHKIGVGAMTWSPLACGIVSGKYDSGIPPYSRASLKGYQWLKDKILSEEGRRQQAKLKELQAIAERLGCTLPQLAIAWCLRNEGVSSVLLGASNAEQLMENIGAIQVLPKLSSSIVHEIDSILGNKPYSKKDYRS

[5] = molecular target: Voltage-gated potassium channel subunit beta-2 (Rattus norvegicus) (UniProt P62483); assay: KvBeta positive modulators, primary screen, biochemical, NADPH fluorescence (AID 623;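 active means NADPH fluorescence slope more negative than the mean of all samples by about 3 SD, 99.7% confidence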;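 further: fluorescence intensity change per second fitted from 20 to 320 s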); settings: Recombinant KvBeta, NADPH fluorescence decrease slope, 10 min; at 10 µM; stronger effect = lower value
[6] = molecular target: Alpha-2C adrenergic receptor (Homo sapiens) (UniProt P18825); assay: modulators of alpha2C/GIRK thallium flux, primary screen, cell-based, HEK293 alpha2C/GIRK1/2 (AID 624;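 active means fluorescence slope after compound addition differing from the mean of all screened samples at 99.7% confidence, in either direction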;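 further: slope of fluorescence ratio to pre-addition baseline per second over 15 to 24 s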); settings: thallium flux BTC fluorescence, at 10 µM, actives lie on both sides
Sequence of Alpha-2C adrenergic receptor (Homo sapiens) (P18825 whole entry, looked up): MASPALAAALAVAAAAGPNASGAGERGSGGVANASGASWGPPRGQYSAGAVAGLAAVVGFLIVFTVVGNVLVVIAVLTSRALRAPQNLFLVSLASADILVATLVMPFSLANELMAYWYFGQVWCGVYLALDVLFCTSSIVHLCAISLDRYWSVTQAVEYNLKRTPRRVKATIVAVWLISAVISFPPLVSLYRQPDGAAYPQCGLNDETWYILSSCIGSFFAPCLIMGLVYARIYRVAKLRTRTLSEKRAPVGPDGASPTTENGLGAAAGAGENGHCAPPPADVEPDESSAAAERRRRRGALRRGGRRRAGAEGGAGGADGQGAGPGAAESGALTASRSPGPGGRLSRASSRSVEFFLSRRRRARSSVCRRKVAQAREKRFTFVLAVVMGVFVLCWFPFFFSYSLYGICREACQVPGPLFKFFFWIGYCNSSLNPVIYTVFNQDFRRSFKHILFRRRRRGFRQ

[7] = inhibitors of Sendai virus-induced IRF3 signaling, primary screen, TLR/RLR signaling modifier project, cell-based, Sendai virus stimulus, luciferase, 10K MLSCN set (AID 602276;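 active means inhibition at or above 50% at 10 µM; inactive means inhibition below 50%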;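 further: firefly luciferase from ISG56 promoter only with Renilla not read in this screen; 0% = Sendai virus plus DMSO and 100% = medium plus DMSO without virus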); settings: HEK293 RL24 IRF3 luciferase reporter, at 10 µM, stronger effect = higher value
[8] = inhibitors of poly I:C-induced TLR3 signaling, primary screen, cell-based, poly I:C stimulus, luciferase, 10K MLSCN set (AID 602277); settings: HEK293-TLR3 RL24 IRF3 luciferase reporter, at 10 µM, stronger effect = higher value

Row | SMILES | cell count [1] | inhibition [1] | inhibition of aggregation [2] | nuclei count [2] [%] | inhibition [3] | nuclei count [3] [%] | fluorescence slope [4] | NADPH fluorescence slope [5] | slope [6] | inhibition [7] | inhibition [8]
1 | Cc1ccccc1C(=O)Nc1c(C(=O)N2CCCC2)cnn1-c1ccccc1 | 314 | -6.8% (inactive) | 2.8% (inactive) | 83.6 | -34.4% (inactive) | 84 | -0.596 (inactive) | -2.6e-05 (inactive) | 0.00707 (inactive) | 13.2% (inactive) | 26.1% (inactive)
2 | Cc1ccc(CSc2nc3c(c(=O)[nH]2)CCC3)cc1 | 423 | 11.5% (inactive) | -3.3% (inactive) | 103 | 4.9% (inactive) | 103 | -0.363 (inactive) | -2.9e-05 (inactive) | 0.00659 (inactive) | -0.266% (inactive) | 8.89% (inactive)
3 | Fc1ccc(NCc2nnc(SCc3nnc(-c4ccccc4)o3)n2CC2CCCO2)cc1 (stereo not drawn) | 571 | -9.7% (inactive) | -6% (inactive) | 56.6 | 14.2% (inactive) | 90.9 | -0.528 (inactive) | 3.2e-05 (inactive) | 0.00596 (inactive) | -28.3% (inactive) | -12.4% (inactive)
4 | Cc1oc(-c2ccccc2F)nc1CS(=O)(=O)CC(=O)N1CCN(Cc2ccccc2)CC1 | 853 | -4% (inactive) | -23.9% (inactive) | 90.4 | -96.8% (inactive) | 109 | -0.498 (inactive) | -4.4e-05 (inactive) | 0.00602 (inactive) | 6.04% (inactive) | -4.63% (inactive)
5 | O=c1oc2ccccc2c2c1ncn2-c1ccccc1 | 375 | 0% (inactive) | -20.2% (inactive) | 113 | -9.9% (inactive) | 114 | -0.45 (inactive) | 7.5e-05 (inactive) | 0.00569 (inactive) | 16.7% (inactive) | 27.6% (inactive)
6 | Cc1ccc2oc(=O)c3cnn(CC(=O)NCCC(C)C)c3c2c1 | 618 | -3.9% (inactive) | -7.6% (inactive) | 124 | -31.4% (inactive) | 104 | -0.602 (inactive) | -2.9e-05 (inactive) | 0.0065 (inactive) | 7.61% (inactive) | 18.2% (inactive)
7 | COc1ccccc1NC(=O)Cc1noc(CSc2cc(C)c3ccccc3n2)n1 | 572 | -12.8% (inactive) | 25.7% (inactive) | 81.6 | -160% (inactive) | 95.9 | -0.337 (inactive) | -5.3e-05 (inactive) | 0.00168 (inactive) | 6.32% (inactive) | -8.68% (inactive)
8 | O=C(NCC1CCCO1)C1CCN(c2ccc(S(=O)(=O)N3CCCC3)cc2)CC1 (stereo not drawn) | 446 | 8.5% (inactive) | -5.9% (inactive) | 103 | -38.5% (inactive) | 108 | -0.434 (inactive) | -3.3e-05 (inactive) | 0.0046 (inactive) | 5.23% (inactive) | 21.3% (inactive)
